Laboratory results from ChEMBL document CHEMBL1201862, “PubChem BioAssay data set” (2004).
About 2,500 (4.4%) of roughly 57,000 sequences were called active. Rule as the data show it: active = GI50 up to about 1.1 µM and inactive = higher. Only a sample is shown. Results with a measured potency or affinity are listed apart.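 Grown in 96-well plates, cells were treated for 48 hours with each compound at five concentrations. Insufficient inhibition: endpoint recorded as highest concentration tested. GI50 is the concentration that inhibits growth by half.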

Test system: OVCAR-5
Experiment: NCI tumour cell line growth inhibition, 48 h

| Substance | GI50 [µM] |
| --- | --- |
| mu-(1,7-nanodiamine-N,N')bis-(cis-aminedichloroplatimum (II)), CHEMBL2146215 | > 100 |
| CISPLATIN, CHEMBL11359 | 4.51 |
| [Bis(aminomethyl)pentamethylenesilane]dichloropaltinum(II), CHEMBL2146202 | 3.38 |
| [Bis(aminomethyl)ethylmethylsilane]tetrachloroplatinum(IV), CHEMBL2146192 | 6.49 |
| [Bis(aminomethyl)pentamethylenesilane]tetrachloropaltinum(IV), CHEMBL2146204 | 6.27 |
| cis-Bis[[(trimethylsilyl)methyl]amino]tetrachloroplatinum(IV), CHEMBL2146191 | 30.3 |
| [Bis(aminomethyl)dimethylsilane]tetrachloroplatinum(IV), CHEMBL2146190 | 7.29 |
| [Bis(aminomethyl)dimethylsilane]dichloroplatinum (II), CHEMBL2146201 | 30.5 |
| [Bis(aminomethyl)tetramethylenesilane]dichloropaltinum(II), CHEMBL2146205 | 7.55 |
| [Bis(aminomethyl)tetramethylenesilane]tetrachloropaltinum(IV), CHEMBL2146189 | 4.22 |
